# Experimental data taken from PubChem BioAssay (EPA / NIEHS).
# Where “and” joins values, the source holds several entries; their conditions need not be identical. Equal values may be shown once. A structure can be active in one record and inactive in another. Calls of active or inactive are those of the source. Rule for the calls: active = hit-call score of the fitted dose curve at least 0.9, where 1 is the maximum; inactive = score below 0.9.
# Experiment: CCTE_Shafer_MEA_dev_spike_duration_mean: CCTE's Neural Network Formation Assay for Mean Spike Duration, Shafer Lab (AID 2284051);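 for AC50: potency for a decrease in mean network spike duration versus DMSO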
# Method: CCTE_Shafer_MEA_dev assay is conducted using Axion Biosystems 48 well microelectrode array (MEA) plates and Maestro recording system. Each well of the MEA plate contains a grid of 16 microelectrodes embedded in the culture surface. Electrically active cells, such as neurons, can be cultured over the electrodes, and electrical activity in these cells can be recorded extracellularly. The spontaneous firing of neurons is captured from each electrode on a microsecond timescale providing both temporally and spatially precise data. […] The CCTE_Shafer_MEA_dev assay uses primary cultures of rat cortical neurons. Recordings are made on days post-plating 5, 7, 9 and 12. As these cultures mature over time, neural networks develop functional activity and form cohesive networks in which electrical activity can be highly coordinated. CCTE_Shafer_MEA_dev_spike_duration_mean is 1 of 19 assay components of the CCTE_Shafer_MEA_dev assay. It measures the average duration of network spikes (temporally-clustered groups of action potential firing across multiple electrodes) during a recording in a microelectrode array (MEA) using Axion Biosystems Maestro 768 channel amplifier with the AxIS adaptive spike detector. To collapse across multiple recordings made on days post-plating 5, 7, 9 and 12, the trapezoidal area-under-the-curve of the component is calculated.Data from the assay component CCTE_Shafer_MEA_dev_spike_duration_mean was analyzed into 1 assay endpoint. This assay endpoint, CCTE_Shafer_MEA_dev_spike_duration_mean, was analyzed in the negative analysis fitting direction relative to DMSO as the negative control and baseline of activity. Using a type of functional reporter, gain or loss-of-signal activity can be used to understand electrical activity.
# On the day prior to culture, each well was coated thoroughly with 150 uL of 0.05% polyethyleneimine (PEI, Sigma Cat P3143) in 50 mM HEPES (Sigma Cat H7523) at a pH of 8. The plate was incubated at 37C for one hour. PEI was rinsed out with 500 uL of sterile water three times. Plates were stored at 4C until the day of culture. This culture was plated at a seeding density of 1.5 x 10^5 cells/well on a 48-well MEA plate, prepared as described above. Cells were administered via a 25 uL media/laminin ([…]; Sigma Cat L2020-1MG) drop directly onto the microelectrode array, as adding the cells with the laminin results in better attachment than pre-coating with laminin. After 2 hours, an additional 475 uL of cortical media was added and the cells returned to the incubator. Exposure starts at day 0 of plating and is continued over twelve days of network development until the experiment is terminated. Cells are fed with fresh medium on DIV 5 and 9, following the recordings on those days. The entire volume of media in the well is exchanged and any vehicle or compound treatment is renewed. Complete details are found in OP-NHEERL/ISTD/SBB/TJS/2015-03-r0 (available on request, email shafer.tim@epa.gov). Measurement of the electrical activity is non-invasive, and recordings can be made from the same plate over multiple different days of the culture. In cortical neurons, this allows for the measurement of extracellular action potentials over the period during which networks form in the MEA plate.
Structure (SMILES),outcome,AC50
NS(=O)(=O)C(F)(F)C(F)(F)C(F)(F)C(F)(F)C(F)(F)C(F)(F)C(F)(F)C(F)(F)F,inactive,23.3 µM (active)
O=S(=O)(O)C(F)(F)C(F)(F)C(F)(F)C(F)(F)F,inactive,50 µM (active)
O=C(O)C(F)(F)C(F)(F)C(F)(F)C(F)(F)C(F)(F)C(F)(F)C(F)(F)C(F)(F)F,inactive,–
Oc1ccc(C(c2ccc(O)cc2)(C(F)(F)F)C(F)(F)F)cc1,inactive,9.95 µM (active)
CCOP(=S)(OCC)SCSC(C)(C)C,–,13.9 µM (active) and 21.9 µM (active)
ClC1=C(Cl)[C@]2(Cl)[C@@H]3[C@H]4C[C@H]([C@@H]5O[C@H]45)[C@@H]3[C@@]1(Cl)C2(Cl)Cl,inactive,–
CO/C=C(/C(=O)OC)c1ccccc1COc1cccc(C(F)(F)F)n1,–,212 nM (active) and 454 nM (active)
ClC1=C(Cl)[C@]2(Cl)[C@@H]3[C@@H]4C[C@@H]([C@H]5O[C@@H]45)[C@@H]3[C@@]1(Cl)C2(Cl)Cl,–,23.9 µM (active)
COc1ccc(O)c(C(C)(C)C)c1,inactive,–
CCC(C)(c1ccc(O)cc1)c1ccc(O)cc1,–,10 µM (active)
O=C(O)C(F)(F)C(F)(F)C(F)(F)C(F)(F)C(F)(F)F,inactive,–
c1cc2ccc3cccc4ccc(c1)c2c34,inactive,–
O=S(=O)(O)C(F)(F)C(F)(F)C(F)(F)C(F)(F)C(F)(F)C(F)(F)F,inactive,–
ClC(Cl)=C(c1ccc(Cl)cc1)c1ccc(Cl)cc1,–,3.8 µM (active)
C=CC(N)=O,inactive,–
ClC1=C(Cl)[C@]2(Cl)[C@@H]3[C@@H](Cl)[C@H]4O[C@H]4[C@@H]3C1(Cl)C2(Cl)Cl,–,25.9 µM (active)
Clc1ccc(C(c2ccccc2Cl)C(Cl)(Cl)Cl)cc1 (stereo not given),–,2.76 µM (active)
